Bioassay records deposited in PubChem BioAssay by National Center for Advancing Translational Sciences (NCATS).
BRCA1 expr act – activators of BRCA1 expression | MCF7-BRCA1-FFLuc reporter, luminescence, 48 h; response scale: scaled: vehicle 0%, 10 µM genistein 100% | Potency, µM (series often up to 46.1 µM), inactives show at the highest dose activation, usual class: activators | actives 1.1% (n = 380,000); note: nearly all actives have a fitted effect of over 80% in size
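Reporter cells (MCF7, BRCA1 promoter-firefly luciferase) received library compounds across a concentration series for 48 h. End-point luminescence was measured and concentration-effect curves derived after normalization.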
HEK293 tox – cytotoxic in the GLP-1 receptor inverse agonist counter-screen. actives 0.13% (n = 410,000). AID 624418. HEK293 cAMP-luciferase reporter cells, luminescence, 24 h. Potency, µM (titrated, usually from 38.3 µM), inactives show top-dose activity change, negative = inhibition, usual class: inhibitors;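 note: loss of luciferase light is scored as toxicity; % is set by controls: 0 for no effect and ±100 for the full control effect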
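A 23 nL compound transfer followed 12 hours of cell culture at 37 deg C; exposure then lasted 24 hr. Luciferase assay detection reagent was dispensed and plates read for luminescence after a 12 min room-temperature wait.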
GLP-1R agonist – activates the human GLP-1 receptor; actives 0.007% (n = 380,000); AID 624172; Potency, µM (highest dose often 45.6 µM), for inactives: at the highest dose activation, actives largely listed as activators; HEK293 GLP-1R CRE-luciferase, luminescence, 4-6 h; cells express a hypersensitive GLP-1R form; note: % of control where 0% means no effect
Target sequence (P43220 whole entry, looked up): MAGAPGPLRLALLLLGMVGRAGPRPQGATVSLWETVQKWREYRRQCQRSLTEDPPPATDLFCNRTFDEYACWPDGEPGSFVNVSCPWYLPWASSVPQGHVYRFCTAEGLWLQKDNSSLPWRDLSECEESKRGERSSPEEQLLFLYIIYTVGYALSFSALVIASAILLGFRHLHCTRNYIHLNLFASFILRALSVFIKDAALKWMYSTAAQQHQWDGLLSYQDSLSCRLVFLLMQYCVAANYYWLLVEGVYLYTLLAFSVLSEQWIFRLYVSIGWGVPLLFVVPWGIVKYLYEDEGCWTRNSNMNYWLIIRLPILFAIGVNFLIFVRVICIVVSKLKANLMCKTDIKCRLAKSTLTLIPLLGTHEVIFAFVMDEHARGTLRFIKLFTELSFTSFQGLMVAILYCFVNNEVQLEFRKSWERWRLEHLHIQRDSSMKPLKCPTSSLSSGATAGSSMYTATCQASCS
GLP1R inv ag – GLP-1 receptor (human) inverse agonism. Potency, µM (top dose mostly 38.3 µM), without a hit: top-dose activity change, negative = inhibition, most hits filed as inhibitors. actives 1.6% (n = 410,000). HEK293 GLP-1R CRE-luciferase, luminescence, 24 h; GLP-1R form is constitutively active; note: % is set by controls: 0 for no effect and ±100 for the full control effect; nearly all actives have a fitted effect of over 55% in size
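GLP-1R inverse agonism mode: basal reporter luminescence in engineered HEK293 cells measured after one day of compound exposure at 37 deg C, with a 12 min room-temperature detection step.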
a7 integrin act – activators of alpha7 integrin expression for muscular dystrophy | alpha7betagal myoblasts, beta-gal FDG fluorescence, 48 h | Potency, µM (titrated, usually from 38.3 µM), without a hit: top-dose activation, most hits filed as activators | actives 0.064% (n = 350,000);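 note: 100% = response of the positive control SU9516; nearly all actives have a fitted effect of over 60% in size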
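Alpha7betagal+/- myoblasts (passage 13) were plated 16-24 hr, then exposed to compounds (1:260 dilution of DMSO stock) for 48 hours at 37C. After MPER lysis, β-galactosidase reporter activity was read as FDG fluorescence (ex 480/em 540) after 30 minutes.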
Active calls of the source: *; ? = inconclusive; . = no result shown; [ ] = remark or other dose. Hits are enriched below; roughly 2.7% of the tested compounds scored in any of these assays. Calls come from the whole dose curve; as a rule, active = well fitted curve in the direction sought with a large enough effect; inconclusive = small, poorly fitted or top-dose-only effect, or another doubt; inactive = no such curve, though single readings can be large; an effect the other way counts as inactive or inconclusive. Potency is the fitted concentration of half-maximal effect.

SMILES	BRCA1 expr act	HEK293 tox	GLP-1R agonist	GLP1R inv ag	a7 integrin act
CCOC(=O)C(CC)Sc1c(CC)cnc2c1c(=O)n(C)c(=O)n2C (configuration not stated)	.	0.0%	.	9.8%	.
COc1ccc(C(C(=O)Nc2ccc3c(c2)OCO3)N(C)C(=O)Cc2c[nH]c3ccccc23)cc1 (configuration not stated)	-45.7%	-9.0%	6.9%	2.24µM*	-3.7%
Brc1ccccc1/C=N/Nc1ccccn1	-21.1%	-6.8%	1.8%	-8.4%	-6.6%
CC(C)(CO)NCc1cccc(OCc2ccc(Cl)cc2)c1	16.6%	20.0%	2.6%	?	-48.8%
CCc1nnc(NC(=O)Nc2ccccc2OC)s1	6.31µM*	0.0%	5.3%	31.8%	2.2%
CCOC(=O)Cc1csc(NC(=S)NC(=O)c2cc(OC)c(OC)c(OC)c2)n1	-24.4%	-9.3%	8.0%	-6.0%	3.55µM*
CCn1c(=O)c2sccc2n2c(CCC(=O)N3CCN(c4ccccc4OC)CC3)nnc12	12.1%	-4.3%	-2.9%	21.0%	.
CN(C)c1ccc(/C=C2\C=Cc3cc(N)ccc32)cc1	21.6%	.	.	.	.
C=CCn1c(Sc2ncc([N+](=O)[O-])s2)n[nH]c1=O	-80.0%	8.91µM*	-8.2%	?	-36.8%
O=C(NCCc1c[nH]c2ccccc12)c1cccc(S(=O)(=O)Nc2ccccc2Cl)c1	-34.9%	-3.6%	-9.1%	?	16.8%
Cc1ccc(S(=O)(=O)NCC(c2ccccc2)N2CCCCC2)cc1 (configuration not stated)	-1.3%	6.8%	6.0%	10µM*	?
CCCCNC(=O)c1sc2nc(C)cc(COC)c2c1-n1cccc1	-9.1%	-18.7%	-5.7%	8.91µM*	4.5%
CCN(c1ccccc1)S(=O)(=O)c1ccc(C(=O)Nc2c(C)n(C)n(-c3ccccc3)c2=O)cc1	0.6%	-13.9%	8.9%	-32.8%	15.0%
O=C(Nc1ccncc1)c1cnn2c1NC(=C1CC1)C=C2C(F)F	12.9%	.	.	.	.
CCN(CC)S(=O)(=O)c1ccc(NC(=O)c2c(C)oc3ncnc(N4CCCCC4)c23)cc1	-8.0%	-12.4%	.	?	.
COCc1cc(C)nc2sc3c(c12)NC(c1ccc(O)cc1)N(c1ccc(C)cc1)C3=O (configuration not stated)	.	75.0%	.	-12.4%	.
Cn1ccnc1SCC(=O)c1ccc(Cl)cc1	?	-14.2%	3.5%	21.3%	-17.3%
CSc1nc(-c2ccccc2)nn1S(=O)(=O)c1ccccc1	27.8%	-0.8%	-29.7%	7.1%	-10.3%
Cc1ccc(N(C)C(CNS(=O)(=O)c2ccccc2)c2ccccc2)cc1 (configuration not stated)	.	2.5%	.	10µM*	.
CCOc1ccc(C(=O)N2CCCC(c3nc(-c4ccc(C)o4)no3)C2)cc1 (configuration not stated)	5.1%	-6.3%	15.4%	11.2µM*	0.0%
CCOc1ccc(C(=O)COC(=O)c2c(-c3ccccc3)noc2C)cc1	-33.5%	?	9.8%	10µM*	0.0%
COC(=O)C(Cc1ccc(O)cc1)N1Cc2ccccc2C1=O (configuration not stated)	10µM*	-1.6%	13.1%	13.1%	?
Cc1ccc(OCCCCCCN2CCNCC2)c(Br)c1	?	?	-3.1%	2.82µM*	-37.0%
CC(C)(C)c1nnc(NC(=O)c2ccc3c(c2)OCO3)s1	?	1.1%	6.9%	15.7%	?
O=C1N[C@@H](Cc2ccccc2)C(=O)N2[C@H]1C[C@]1([C@]34C[C@H]5C(=O)N[C@@H](Cc6ccccc6)C(=O)N5[C@H]3N(S(=O)(=O)c3ccccc3)c3ccccc34)c3ccccc3N(S(=O)(=O)c3ccccc3)[C@H]21	-5.9%	-23.5%	-4.9%	8.0%	-5.7%
SMILES	BRCA1 expr act	HEK293 tox	GLP-1R agonist	GLP1R inv ag	a7 integrin act
O=C(c1ccc2c(=O)n(CCc3ccccc3)c(=O)[nH]c2c1)N1CCN(c2ccc(Cl)cc2)CC1	-36.5%	1.0%	-1.6%	-23.1%	.
N#CC(C#N)=C1NC2(CCCCC2)Cc2ccccc21	-2.8%	-10.1%	15.5%	-4.3%	?
COc1ccccc1C(O)(c1ccccc1)C(CN1CCOCC1)c1ccccc1 (configuration not stated)	-9.7%	-12.4%	-2.3%	10µM*	-4.3%
CC(C)CN(CC(C)C)C(=O)Nc1ccccc1F	16.6%	29.8%	11.4%	8.91µM*	?
O=C(CNC(=S)N(Cc1ccccc1)Cc1cccs1)NCc1ccc(F)cc1	-45.4%	-24.0%	6.8%	2.82µM*	0.0%
Cc1ccccc1C(=O)Nc1scc(-c2ccc(Br)cc2)c1C(=O)O	-10.8%	3.1%	-0.4%	-15.3%	2.82µM*
Cc1nc(-c2ccc(C)c(N3CCN(C(=O)Nc4cccc(Cl)c4C)CC3)c2)no1	-6.7%	0.1%	-3.7%	4.47µM*	.
COc1cccc(NC(=O)CSc2ccccn2)c1	10µM*	-9.5%	4.2%	9.2%	-11.8%
Cc1ccc(OCCOC(=O)c2c(-c3ccccc3)noc2C)cc1	-27.9%	5.1%	15.8%	?	0.0%
COc1cc2oc(=O)c(CC(=O)N3CCCCC3)c(C)c2cc1OC	.	0.3%	.	0.2%	.
CCCCCCC(O)(c1ccccc1)C(CN1CCOCC1)c1ccccc1 (configuration not stated)	-44.1%	?	-1.2%	3.55µM*	-49.5%
O=C(C[n+]1cccc2cc(Cl)ccc21)c1ccc2ccccc2c1	-58.5%	.	.	.	.
CC(=O)Oc1ccc(C(=O)Nc2cccc(C(=O)c3ccc(C)c(C)c3)c2)cc1	-41.3%	?	2.3%	12.6µM*	-9.6%
Cc1ccc(-c2noc(C(C)NC(=O)c3ccco3)n2)cc1 (configuration not stated)	-3.6%	-4.8%	.	-24.5%	.
Cc1ccc(-c2nnc3ccccc3c2C(=O)Nc2cccc(Cl)c2)cc1	.	16.8%	.	16.7%	.
CCOc1ccc(-c2cc(NC(=O)Nc3ccc(Cl)cc3)c(C(=O)OC)s2)cc1	.	0.3%	.	12.5%	.
CC1CCc2c(C(=O)Nc3nccs3)csc2C1 (configuration not stated)	12.6µM*	?	-0.2%	?	11.5%
COc1ccc(N2CCN(C(=O)CCc3c(C)nc4cc(-c5cccc(F)c5)nn4c3C)CC2)cc1	0.0%	10.9%	0.4%	0.1%	.
COc1cc(NC(=O)c2nc(-c3ccncc3)no2)cc(OC)c1OC	.	-2.4%	.	5.4%	.
S=C1NCCc2ccccc2C1c1ccccc1Cl (configuration not stated)	-23.4%	?	-5.9%	?	-5.6%
O=C1/C(=C/c2cccs2)N=C(c2cccs2)N1Nc1ccccc1	3.8%	-10.2%	5.2%	10µM*	9.0%
O=C(OCC(=O)N1CCc2ccccc2C1)c1c(F)cccc1Cl	6.31µM*	-9.8%	3.5%	?	20.9%
COc1ccc(-c2cc(C(C)=O)c(C)n2CCC(=O)Nc2cc(Cl)ccc2C)cc1	.	3.0%	.	-4.4%	.
CCc1ccc(NC(=O)c2sc3nc(C)cc(C)c3c2NC(=O)c2ccccc2)cc1	0.0%	-5.3%	4.1%	12.1%	.
